Test results published in the supplement of paper PMC10646978.
± gives the standard deviation.

Each compound was assayed on RAW-Dual (murine macrophage reporter line) (assay: IRF reporter (Lucia luciferase) activity fold change vs agonist alone; higher = enhanced IRF activity). Settings: modulator concentration 10 µM; agonist: LPS 0.1 ug/mL.
In short: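 RAW-Dual murine macrophage reporter cells were seeded at 50 000 per well in 384-well plates and pre-incubated 1 hour at 37 °C with compound pin-transferred to 10 μM final. After 1 hour, a PRR agonist was added and cells incubated overnight. Supernatant NF-κB (SEAP, QUANTI-Blue, 620 nm absorbance) and IRF (Lucia luciferase, QUANTI-Luc, luminescence) signals were divided by the mean agonist-only control on the same plate to give fold change. Two replicate plates were averaged, with errors by propagation.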

SMILES	IRF reporter
Cc1cc(=O)nc(SCCc2ccccc2)[nH]1	1.06 ± 0.053
CC(=O)c1c(C(C)=O)c(C)n(-c2ccccc2N)c1C	1.3 ± 0.21
Cc1ccc(CCC(=O)N2CC(N3C(=O)C4CC=CCC4C3=O)C2)cc1F (stereo not given)	1.05 ± 0.12
CCN(CC)C(=O)N1CCN(C)CC1.O=C(O)CC(O)(CC(=O)O)C(=O)O	1.23 ± 0.23
CC1CC2(NC(=O)NC2=O)C(C)CN1C (stereo not given)	1.34 ± 0.2
COc1ccc(NC(=O)CN2C(=O)c3ccccc3C2=O)c([N+](=O)[O-])c1	1.29 ± 0.082
COc1ccccc1N1CCN(CC(O)COc2cccc3ccccc23)CC1 (stereo not given)	1.6 ± 0.14
COc1cc2c(Oc3ccc4[nH]c(C)cc4c3F)ncnc2cc1OCCCN1CCCC1	1.22 ± 0.082
CCOc1ccc(Cc2cc([C@@H]3O[C@H](SC)[C@@H](O)[C@H](O)[C@H]3O)ccc2Cl)cc1	0.957 ± 0.18
Cc1cn(-c2cc(NC(=O)c3ccc(C)c(Nc4nccc(-c5cnccn5)n4)c3)cc(C(F)(F)F)c2)cn1	0.943 ± 0.11
O=C(Nc1ccc(-c2cn3ccsc3n2)cc1)C1CCCC1	1.23 ± 0.18
O=Cc1ccc(OCc2cccc([N+](=O)[O-])c2)c(Br)c1	1.4 ± 0.09
CN(C)CC(c1ccc(O)cc1)C1(O)CCCCC1.O=C(O)CCC(=O)O (stereo not given)	1.29 ± 0.29
O=C(CCCCCN1C(=O)c2cccc3cccc(c23)C1=O)NCCCO	1.11 ± 0.053
Cc1cc(C(=O)Nc2ccccc2S(C)(=O)=O)no1	1.04 ± 0.05
N#CC(=Cc1cn(Cc2ccccc2Cl)c2ccccc12)c1nn(CCO)c(N)c1C#N	1.18 ± 0.17
O=c1cc(CO)occ1O	1.28 ± 0.12
CCOc1ccc(N=Cc2c(Nc3ccc(OCC)cc3)nc3ccccn3c2=O)cc1	1.23 ± 0.14
CC(NCCC(c1ccccc1)c1ccccc1)c1ccccc1.Cl (stereo not given)	0.929 ± 0.13
O=C(Cn1nc(S(=O)(=O)c2cccc(F)c2)ccc1=O)N1CCc2ccccc2C1	1.29 ± 0.1

SMILES	IRF reporter
COc1cc2c(Nc3ccc(Br)cc3F)ncnc2cc1OCC1CCN(C)CC1	1.11 ± 0.17
O=C(c1ccc(S(=O)(=O)N2CCCC2)cc1)N1CC(Nc2ccncn2)C1	1.23 ± 0.13
Cc1cc(C)n(-c2ccc(=O)n(CCNS(=O)(=O)c3ccccc3F)n2)n1	1.2 ± 0.081
O=C(CC12CC3CC(CC(C3)C1)C2)N1CCCCC1	1.53 ± 0.1
COc1ccc(CNC2CCCc3ccccc32)c(OC)c1 (stereo not given)	1.23 ± 0.13
O=S(=O)(NCc1ccc(-c2cccnc2)nc1)c1ccc(OC(F)(F)F)cc1	1.09 ± 0.066
O=c1oc2cc(O)ccc2s1	0.962 ± 0.067
CNCCC=C1c2ccccc2CCc2ccccc21.Cl	1.11 ± 0.24
CCc1nc(N)nc(N)c1-c1ccc(Cl)cc1	0.974 ± 0.07
Fc1ccc(CN2CCc3c([nH]c4ccccc34)C2)c(F)c1	1.32 ± 0.2
CCOc1nc2cccc(C(=O)O)c2n1Cc1ccc(-c2ccccc2-c2nc(=O)o[nH]2)cc1	1.41 ± 0.38
COc1ccc2c(C)nc(Nc3nc(C)cc(-c4ccccc4)n3)nc2c1	1.28 ± 0.12
Cc1cc(C(=O)NCc2sc(-c3ccccc3Cl)nc2C)c(C)o1	1.11 ± 0.25
Cc1cccc2sc(NNC(=O)c3ccc(S(=O)(=O)N4CCc5ccccc5C4)cc3)nc12	1.2 ± 0.2
COC(=O)C1=C(C)NC(C)=C(C(=O)OC(C)(C)CN(C)CCC(c2ccccc2)c2ccccc2)C1c1cccc([N+](=O)[O-])c1.Cl (stereo not given)	1.69 ± 0.37
O=C(O[C@@H]1C[C@@H]2C[C@@H]3C[C@H](C1)N2CC3=O)c1c[nH]c2ccccc12 [Prestw-1510]	0.958 ± 0.055
COc1cc(C=Nc2ccc3oc(-c4ccc(C(C)(C)C)cc4)nc3c2)ccc1OC(=O)c1ccc(Cl)cc1Cl	1.28 ± 0.15
O=C(c1ccc(I)cc1)N(C1CCCCC1)C1CCCCC1	1.02 ± 0.13
Cc1occc1C(=O)Nc1ccc(F)c(F)c1	1.07 ± 0.081
Cc1cc(C(=O)O)n[nH]1	1.24 ± 0.14

Same assay, conditions: modulator concentration 10 µM; agonist: MPLA […]

SMILES	IRF reporter
Cc1cc(=O)nc(SCCc2ccccc2)[nH]1	1.2 ± 0.091
CC(=O)c1c(C(C)=O)c(C)n(-c2ccccc2N)c1C	1.43 ± 0.35
Cc1ccc(CCC(=O)N2CC(N3C(=O)C4CC=CCC4C3=O)C2)cc1F (stereo not given)	0.87 ± 0.092
CCN(CC)C(=O)N1CCN(C)CC1.O=C(O)CC(O)(CC(=O)O)C(=O)O	1.16 ± 0.27
CC1CC2(NC(=O)NC2=O)C(C)CN1C (stereo not given)	1.21 ± 0.15
COc1ccc(NC(=O)CN2C(=O)c3ccccc3C2=O)c([N+](=O)[O-])c1	1.36 ± 0.13
COc1ccccc1N1CCN(CC(O)COc2cccc3ccccc23)CC1 (stereo not given)	1.35 ± 0.13
COc1cc2c(Oc3ccc4[nH]c(C)cc4c3F)ncnc2cc1OCCCN1CCCC1	1.35 ± 0.12
CCOc1ccc(Cc2cc([C@@H]3O[C@H](SC)[C@@H](O)[C@H](O)[C@H]3O)ccc2Cl)cc1	1.07 ± 0.11
Cc1cn(-c2cc(NC(=O)c3ccc(C)c(Nc4nccc(-c5cnccn5)n4)c3)cc(C(F)(F)F)c2)cn1	1.19 ± 0.33
O=C(Nc1ccc(-c2cn3ccsc3n2)cc1)C1CCCC1	1.38 ± 0.23
O=Cc1ccc(OCc2cccc([N+](=O)[O-])c2)c(Br)c1	1.49 ± 0.12
CN(C)CC(c1ccc(O)cc1)C1(O)CCCCC1.O=C(O)CCC(=O)O (stereo not given)	1.18 ± 0.36
O=C(CCCCCN1C(=O)c2cccc3cccc(c23)C1=O)NCCCO	1.08 ± 0.082
Cc1cc(C(=O)Nc2ccccc2S(C)(=O)=O)no1	1.06 ± 0.15
N#CC(=Cc1cn(Cc2ccccc2Cl)c2ccccc12)c1nn(CCO)c(N)c1C#N	0.936 ± 0.058
O=c1cc(CO)occ1O	1.33 ± 0.19
CCOc1ccc(N=Cc2c(Nc3ccc(OCC)cc3)nc3ccccn3c2=O)cc1	1.41 ± 0.23
CC(NCCC(c1ccccc1)c1ccccc1)c1ccccc1.Cl (stereo not given)	1 ± 0.13
O=C(Cn1nc(S(=O)(=O)c2cccc(F)c2)ccc1=O)N1CCc2ccccc2C1	1.14 ± 0.21

SMILES	IRF reporter
COc1cc2c(Nc3ccc(Br)cc3F)ncnc2cc1OCC1CCN(C)CC1	1.29 ± 0.35
O=C(c1ccc(S(=O)(=O)N2CCCC2)cc1)N1CC(Nc2ccncn2)C1	1.06 ± 0.095
Cc1cc(C)n(-c2ccc(=O)n(CCNS(=O)(=O)c3ccccc3F)n2)n1	1.13 ± 0.11
O=C(CC12CC3CC(CC(C3)C1)C2)N1CCCCC1	1.23 ± 0.15
COc1ccc(CNC2CCCc3ccccc32)c(OC)c1 (stereo not given)	1.61 ± 0.17
O=S(=O)(NCc1ccc(-c2cccnc2)nc1)c1ccc(OC(F)(F)F)cc1	1.16 ± 0.11
O=c1oc2cc(O)ccc2s1	0.827 ± 0.074
CNCCC=C1c2ccccc2CCc2ccccc21.Cl	1.99 ± 0.4
CCc1nc(N)nc(N)c1-c1ccc(Cl)cc1	0.865 ± 0.075
Fc1ccc(CN2CCc3c([nH]c4ccccc34)C2)c(F)c1	1.21 ± 0.16
CCOc1nc2cccc(C(=O)O)c2n1Cc1ccc(-c2ccccc2-c2nc(=O)o[nH]2)cc1	1.31 ± 0.12
COc1ccc2c(C)nc(Nc3nc(C)cc(-c4ccccc4)n3)nc2c1	1.37 ± 0.17
Cc1cc(C(=O)NCc2sc(-c3ccccc3Cl)nc2C)c(C)o1	1.27 ± 0.44
Cc1cccc2sc(NNC(=O)c3ccc(S(=O)(=O)N4CCc5ccccc5C4)cc3)nc12	0.93 ± 0.11
COC(=O)C1=C(C)NC(C)=C(C(=O)OC(C)(C)CN(C)CCC(c2ccccc2)c2ccccc2)C1c1cccc([N+](=O)[O-])c1.Cl (stereo not given)	2.85 ± 0.23
O=C(O[C@@H]1C[C@@H]2C[C@@H]3C[C@H](C1)N2CC3=O)c1c[nH]c2ccccc12 [Prestw-1510]	0.958 ± 0.18
COc1cc(C=Nc2ccc3oc(-c4ccc(C(C)(C)C)cc4)nc3c2)ccc1OC(=O)c1ccc(Cl)cc1Cl	1.14 ± 0.1
O=C(c1ccc(I)cc1)N(C1CCCCC1)C1CCCCC1	1.18 ± 0.3
Cc1occc1C(=O)Nc1ccc(F)c(F)c1	1.46 ± 0.14
Cc1cc(C(=O)O)n[nH]1	1.34 ± 0.2
